Reference: the supplement of paper PMC6555819

These sequences were tested on RARb homodimer (NR concentration 270 nM) (assay: PBM binding z-score (relative to random genomic background probes); higher = stronger binding; sequences stand for … in GC…GCGATTGACAGCGTAGAATGAAGG).
Procedure, shortened: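 Probes were double-stranded and carried 34-nt variable regions with direct-repeat seeds, single-nucleotide variants, half-site ablations and random human genomic background sequences, printed on custom Agilent 4×180K protein-binding microarrays. Arrays were incubated 1 h with ligand-free nuclear receptor dimers in PBS pH 7.4, 2% milk, 0.02% Triton X-100, 1 mM DTT, 0.2 mg/mL BSA and 0.4 mg/ml salmon testes DNA. Antibodies against each partner (one per run) detected binding, and scanned fluorescence was regression-normalized. Binding z-scores use the random background probes as reference.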
With CGTTCAAGGTCAAGGTCAGTGAAAGAGACTCGAA the PBM binding z-score was 5.27. For ACTAGTTGGTCAGCCGAGGTCACACACAATTCGG, the PBM binding z-score was 4.36. For AGTCAAAGTTCACTAGATAACGTAAGATTCAGCT, the PBM binding z-score was 3.55. Work on ACTCGGAGAACAAAGGTCAGAGCTACGCCAGTGA yielded a PBM binding z-score of 4.39. CCTAGGTGGTCAGGAGGTCACACACCGGATATGA gave a PBM binding z-score of 4.34. CCTTAAGGGTCACTGACAGGTTATAGCATTTGGA gave a PBM binding z-score of 4.71. For TCGAGTAGGTTACCAATGGGGCATTCCGCTTTCT, the PBM binding z-score was 0.449. Sequence TCTTGTAGATCAACGGTTAAGAAAGCCGAAGCCT has a PBM binding z-score of -0.249. Sequence CCGACTGGGGCAGAAAGGTTACCATACCATCCGG has a PBM binding z-score of 1.96. GCTAGCAGGCCATTTGGGTTACTCAATGACGGGC showed a PBM binding z-score of -0.137. Work on AGTCAAAGTTCATCTAGGGAACGTAAGATATGCT yielded a PBM binding z-score of 3.82. CAAACTAGGTCACCGGATGGTCAAAGTCCGCATG was tested, and the PBM binding z-score was 4.02. Sequence CCTCGGAGGCCAGAAGGTCAGAGCTGTCCGCTTT has a PBM binding z-score of 3.49. Work on CTCGAAAGGTCGGTTGAGGTGAGTGTACGGATAA yielded a PBM binding z-score of 2.49. TAGCCTAGGTCATGGTCCAGTATACCACGCGAAC was tested, and the PBM binding z-score was 3.04. With CCTGCTAGGTCAATGGTCAGCTACAGCAGCTCGC the PBM binding z-score was 2.95. Work on TCGAGTACGTTAGGGGCATTCAGAATGGCGTCGA yielded a PBM binding z-score of 0.267. For TAGCCTAGGACATTGGGCCAGTATAGTACGCATC, the PBM binding z-score was -0.251. Sequence CCTTACGGGTCACAAGGTTATAGCACGACGAGCG has a PBM binding z-score of 3.71. With GTAACGAGGGCAAGTTGATAGCAGAGTTTGATGG the PBM binding z-score was 1.71. ACGTACGGGTCAACGAGGTTATAGCACGCGTATA was tested, and the PBM binding z-score was 3.58. With TCAAACAGGTGAAGGTAACTCAGGTACGCAGTCG the PBM binding z-score was 0.716. In the case of CGAACTAGGTCAGAACTGGACAGTGAAGGATGAT, the PBM binding z-score is reported as 1.62. CCTACTGGTCCAAAGGTCATTGATTCCAATGCTC gave a PBM binding z-score of 4.86. Work on CCGACTGGGGCAGAAAGGTTACCACACCATCCGG yielded a PBM binding z-score of 2.28. Work on CCTGCTAGGTCAATAGTCAGCTAAAGCAGCTCGC yielded a PBM binding z-score of 2.18. GCTAGCTGGCCATTTGGGTCACTCAATGACGGGC gave a PBM binding z-score of 1.49. TTACCAAGGGGAAGGTCGTTGATCCCTCTGTAGA showed a PBM binding z-score of 0.634. For ACTATTAGTTGACTTAGGGCAACCCATACGACGC, the PBM binding z-score was 1.13. Work on CAAACTAGGTCGCGAAAGGTCAAAGTCGAATGAC yielded a PBM binding z-score of 5.22. For CCTAGCAGGCCAGTGTCACTCAAGCATTTCGCTT, the PBM binding z-score was 0.0425. ACTTACGGGTCAACGAGGTTATAGGACGCGTATA was tested, and the PBM binding z-score was 3.83. In the case of TCATATAGGTAAACAGGTGGAAGTCCGTAAGTTA, the PBM binding z-score is reported as 0.247. ATCGAAAGGTCGCGAGGTGAGTATACAGAAAGGC showed a PBM binding z-score of 3.4. For CCCCGGAGGACAACAGGAGGTCAGAGCTGCCAGA, the PBM binding z-score was 3.5. Work on ACTTACGGGTCAACGAGGTTATAGTACGCGTATA yielded a PBM binding z-score of 3.9. TCGAGTAGGTTACCATTGGGGCATTCAGCTTTCT showed a PBM binding z-score of 0.675. With CCTTGTTGGTCAAGGTCACACACGCTATAGGTAC the PBM binding z-score was 4.53. With CCTACTGGGCCACGAAAGGTCATTTATTCAGTGA the PBM binding z-score was 4.32. In the case of TCTTGTAGATCAAGAGAGGTTAAGAAAGTGCGCT, the PBM binding z-score is reported as 0.846.
